# Hit rate of the full screen: of about 5,500 compounds, about 2,000 (36%) were called active. Another 18% or so got no clear call; they are omitted. The list shows a part of the results. Unmarked numbers belong to inactive results. Rule as the data show it: active = normalized growth mostly below about 0.91 (no sharp cut-off); inconclusive = no clear call, values can overlap the other calls; inactive = mostly above about 0.92.
# Test: chemical genetic growth profiling, strain panel (AID 1159580);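 also: tested at 20 µM; growth read once vehicle control cultures reached saturation at 30 °C; 1 = growth at the plate median or of vehicle wells; lower values mean less growth of the strain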
# Details: growth OD
compound,measurement,setting,value
CCCCC(CC)CN1CN(CC(CC)CCCC)CC(C)(N)C1 (centres undefined),normalized growth,"S. cerevisiae deletion strains, locus YJR043C, strain POL32, active compounds read low",0.37 (active)
same,normalized growth,"S. cerevisiae deletion strains, locus YJR075W, strain HOC1, active compounds read low",0.372 (active)
same,normalized growth,"S. cerevisiae deletion strains, locus YKL009W, strain mrt4, active compounds read low",0.939
same,normalized growth,"S. cerevisiae deletion strains, locus YKL068W, active compounds read low",1.01
same,normalized growth,"S. cerevisiae deletion strains, locus YKL085W, strain MDH1 (second series), active compounds read low",0.994
same,normalized growth,"S. cerevisiae deletion strains, locus YKL085W, strain MDH1, active compounds read low",0.994
same,normalized growth,"S. cerevisiae deletion strains, locus YKL160W, strain elf1, active compounds read low",0.373 (active)
same,normalized growth,"S. cerevisiae deletion strains, locus YKL190W, strain CNB1, active compounds read low",0.445 (active)
same,normalized growth,"S. cerevisiae deletion strains, locus YKR001C, strain vps1, active compounds read low",0.0669 (active)
same,normalized growth,"S. cerevisiae deletion strains, locus YKR026C, strain gcn3, active compounds read low",0.059 (active)
same,normalized growth,"S. cerevisiae deletion strains, locus YKR091W, strain srl3, active compounds read low",0.0561 (active)
same,normalized growth,"S. cerevisiae deletion strains, locus YLL001W, strain dnm1, active compounds read low",0.0613 (active)
same,normalized growth,"S. cerevisiae deletion strains, locus YLL026W, active compounds read low",0.0554 (active)
same,normalized growth,"S. cerevisiae deletion strains, locus YLL041C, strain sdh2, active compounds read low",0.0528 (active)
same,normalized growth,"S. cerevisiae deletion strains, locus YLR027C, strain aat2, active compounds read low",0.0535 (active)
same,normalized growth,"S. cerevisiae deletion strains, locus YLR039C, strain RIC1, active compounds read low",0.352 (active)
same,normalized growth,"S. cerevisiae deletion strains, locus YLR058C, strain SHM2, active compounds read low",0.525 (active)
same,normalized growth,"S. cerevisiae deletion strains, locus YLR102C, strain apc9, active compounds read low",0.832 (active)
same,normalized growth,"S. cerevisiae deletion strains, locus YLR221C, strain rsa3, active compounds read low",0.0576 (active)
same,normalized growth,"S. cerevisiae deletion strains, locus YLR258W, strain gsy2, active compounds read low",0.0568 (active)
same,normalized growth,"S. cerevisiae deletion strains, locus YLR262C, strain YPT6 (second series), active compounds read low",0.0741 (active)
same,normalized growth,"S. cerevisiae deletion strains, locus YLR262C, strain YPT6, active compounds read low",0.269 (active)
same,normalized growth,"S. cerevisiae deletion strains, locus YLR268W, strain sec22, active compounds read low",0.484 (active)
same,normalized growth,"S. cerevisiae deletion strains, locus YLR320W, strain mms22, active compounds read low",0.0732 (active)
same,normalized growth,"S. cerevisiae deletion strains, locus YLR330W, strain CHS5, active compounds read low",0.437 (active)
same,normalized growth,"S. cerevisiae deletion strains, locus YLR342W, strain FKS1 (second series), active compounds read low",0.254 (active)
same,normalized growth,"S. cerevisiae deletion strains, locus YLR342W, strain FKS1, active compounds read low",0.0622 (active)
same,normalized growth,"S. cerevisiae deletion strains, locus YLR357W, strain rsc2, active compounds read low",0.114 (active)
same,normalized growth,"S. cerevisiae deletion strains, locus YLR370C, strain arc18, active compounds read low",0.0656 (active)
same,normalized growth,"S. cerevisiae deletion strains, locus YLR371W, strain rom2, active compounds read low",0.23 (active)
same,normalized growth,"S. cerevisiae deletion strains, locus YLR384C, strain iki3, active compounds read low",0.0552 (active)
same,normalized growth,"S. cerevisiae deletion strains, locus YLR418C, strain cdc73, active compounds read low",0.153 (active)
same,normalized growth,"S. cerevisiae deletion strains, locus YML016C, strain PPZ1, active compounds read low",0.743 (active)
same,normalized growth,"S. cerevisiae deletion strains, locus YML032C, strain rad52, active compounds read low",0.407 (active)
same,normalized growth,"S. cerevisiae deletion strains, locus YML120C, strain ndi1, active compounds read low",0.0565 (active)
same,normalized growth,"S. cerevisiae deletion strains, locus YML124C, strain tub3, active compounds read low",0.692 (active)
same,normalized growth,"S. cerevisiae deletion strains, locus YMR058W, strain fet3, active compounds read low",0.0601 (active)
same,normalized growth,"S. cerevisiae deletion strains, locus YMR078C, strain ctf18, active compounds read low",0.802 (active)
same,normalized growth,"S. cerevisiae deletion strains, locus YMR125W, strain sto1, active compounds read low",0.0743 (active)
same,normalized growth,"S. cerevisiae deletion strains, locus YMR129W, active compounds read low",0.0564 (active)
same,normalized growth,"S. cerevisiae deletion strains, locus YMR205C, strain PFK2, active compounds read low",0.0816 (active)
same,normalized growth,"S. cerevisiae deletion strains, locus YMR223W, strain ubp8, active compounds read low",0.316 (active)
same,normalized growth,"S. cerevisiae deletion strains, locus YMR231W, strain pep5, active compounds read low",0.0615 (active)
same,normalized growth,"S. cerevisiae deletion strains, locus YMR263W, strain SAP30, active compounds read low",0.489 (active)
same,normalized growth,"S. cerevisiae deletion strains, locus YMR307W, strain GAS1, active compounds read low",0.162 (active)
same,normalized growth,"S. cerevisiae deletion strains, locus YNL067W, strain RPL9B, active compounds read low",0.605 (active)
same,normalized growth,"S. cerevisiae deletion strains, locus YNL071W, strain lat1, active compounds read low",0.058 (active)
same,normalized growth,"S. cerevisiae deletion strains, locus YNL128W, strain TEP1, active compounds read low",0.288 (active)
same,normalized growth,"S. cerevisiae deletion strains, locus YNL153C, strain GIM3, active compounds read low",0.356 (active)
same,normalized growth,"S. cerevisiae deletion strains, locus YNL209W, strain ssb2, active compounds read low",0.0575 (active)
same,normalized growth,"S. cerevisiae deletion strains, locus YNL233W, strain BNI4, active compounds read low",0.26 (active)
same,normalized growth,"S. cerevisiae deletion strains, locus YNL248C, strain rpa49, active compounds read low",0.0852 (active)
same,normalized growth,"S. cerevisiae deletion strains, locus YNL250W, strain rad50, active compounds read low",1.01
same,normalized growth,"S. cerevisiae deletion strains, locus YNL271C, strain bni1, active compounds read low",0.997
same,normalized growth,"S. cerevisiae deletion strains, locus YNL298W, strain CLA4, active compounds read low",1.01
same,normalized growth,"S. cerevisiae deletion strains, locus YNL307C, strain MCK1, active compounds read low",0.262 (active)
same,normalized growth,"S. cerevisiae deletion strains, locus YNL322C, strain KRE1 (second series), active compounds read low",0.0601 (active)
same,normalized growth,"S. cerevisiae deletion strains, locus YNL322C, strain KRE1, active compounds read low",0.336 (active)
same,normalized growth,"S. cerevisiae deletion strains, locus YNR049C, strain mso1, active compounds read low",0.0593 (active)
same,normalized growth,"S. cerevisiae deletion strains, locus YNR052C, strain pop2, active compounds read low",0.0951 (active)
same,normalized growth,"S. cerevisiae deletion strains, locus YOL006C, strain TOP1, active compounds read low",0.196 (active)
same,normalized growth,"S. cerevisiae deletion strains, locus YOL012C, strain htz1",0.192
same,normalized growth,"S. cerevisiae deletion strains, locus YOL147C, strain pex11, active compounds read low",0.497 (active)
same,normalized growth,"S. cerevisiae deletion strains, locus YOR001W, strain rrp6, active compounds read low",0.0714 (active)
same,normalized growth,"S. cerevisiae deletion strains, locus YOR061W, strain CKA2, active compounds read low",0.583 (active)
same,normalized growth,"S. cerevisiae deletion strains, locus YOR069W, strain VPS5, active compounds read low",0.736 (active)
same,normalized growth,"S. cerevisiae deletion strains, locus YOR070C, strain gyp1, active compounds read low",0.0567 (active)
same,normalized growth,"S. cerevisiae deletion strains, locus YOR080W, strain dia2, active compounds read low",0.0601 (active)
same,normalized growth,"S. cerevisiae deletion strains, locus YOR083W, strain WHI5, active compounds read low",0.0602 (active)
same,normalized growth,"S. cerevisiae deletion strains, locus YOR106W, strain vam3, active compounds read low",0.0665 (active)
same,normalized growth,"S. cerevisiae deletion strains, locus YOR136W, strain idh2, active compounds read low",0.607 (active)
same,normalized growth,"S. cerevisiae deletion strains, locus YOR144C, strain elg1, active compounds read low",0.662 (active)
same,normalized growth,"S. cerevisiae deletion strains, locus YOR184W, strain ser1, active compounds read low",0.325 (active)
same,normalized growth,"S. cerevisiae deletion strains, locus YOR265W, strain rbl2, active compounds read low",0.0536 (active)
same,normalized growth,"S. cerevisiae deletion strains, locus YOR270C, strain vph1, active compounds read low",0.0981 (active)
same,normalized growth,"S. cerevisiae deletion strains, locus YOR290C, strain snf2, active compounds read low",0.0607 (active)
same,normalized growth,"S. cerevisiae deletion strains, locus YOR316C, strain cot1, active compounds read low",0.863 (active)
same,normalized growth,"S. cerevisiae deletion strains, locus YPL051W, strain arl3, active compounds read low",0.0603 (active)
same,normalized growth,"S. cerevisiae deletion strains, locus YPL055C, strain LGE1, active compounds read low",0.189 (active)
same,normalized growth,"S. cerevisiae deletion strains, locus YPL078C, strain atp4, active compounds read low",0.0642 (active)
same,normalized growth,"S. cerevisiae deletion strains, locus YPL106C, strain sse1, active compounds read low",0.0997 (active)
same,normalized growth,"S. cerevisiae deletion strains, locus YPL240C, strain hsp82, active compounds read low",0.0539 (active)
same,normalized growth,"S. cerevisiae deletion strains, locus YPL241C, strain CIN2, active compounds read low",0.733 (active)
same,normalized growth,"S. cerevisiae deletion strains, locus YPR119W, strain clb2, active compounds read low",0.627 (active)
same,normalized growth,"S. cerevisiae deletion strains, locus YPR141C, strain kar3, active compounds read low",1.01
same,normalized growth,"S. cerevisiae deletion strains, locus YPR163C, strain tif3, active compounds read low",0.178 (active)
same,normalized growth,"S. cerevisiae deletion strains, locus YPR167C, strain met16, active compounds read low",0.533 (active)
same,normalized growth,"S. cerevisiae deletion strains, strain wtn01, active compounds read low",0.425 (active)
same,normalized growth,"S. cerevisiae strains, strain wild type, active compounds read low",0.21 (active)
